# In the library only some 12% were active in any assay of this set; here they are far more common.
# RORgamma inh: qHTS for inhibitors of ROR gamma transcriptional activity; Drosophila S2 Gal4-RORgamma UAS-luciferase reporter, 20 h; AID 2551, 2010; hit rate 5.4% among 310,000; Nuclear receptor ROR-gamma (Mus musculus), P51450; Potency, µM (titrated, usually from 53.6 µM), for the others: at the highest dose activity change, negative = inhibition, usual class: inhibitors; note: nearly all actives have a fitted effect of over 60% in size
#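 A Gal4/UAS one-hybrid system in insect cells: metallothionein-promoter Gal4–ROR gamma fusion plus Photinus luciferase reporter. Copper sulfate 700 uM final, 20 hr ambient incubation, luminescent detection after 10 min with reagent.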
# Gal4-VP16 FLuc: VP16 counterscreen qHTS for inhibitors of ROR gamma transcriptional activity; Potency, µM (doses to about 53.6 µM), inactives show top-dose activity, negative = inhibition, most hits filed as inhibitors; Drosophila S2 Gal4-VP16 UAS-luciferase, luminescence, 20 h; AID 2546, 2010; hit rate 3.5% among 310,000;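 note: Gal4-VP16 expression switched on by copper sulfate through the metallothionein promoter; nearly all actives have a fitted effect of over 50% in size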
# ALDH1A1 inh: qHTS Assay for Inhibitors of Aldehyde Dehydrogenase 1 (ALDH1A1); Potency, µM (top dose mostly 75.3 µM), without a hit: at the top dose activity, negative = inhibition, usual class: inhibitors; Purified ALDH1A1, NADH fluorescence, propionaldehyde substrate; hit rate 7.3% among 220,000; AID 1030, 2008; active = well fitted inhibition curve with a large enough effect, not every such curve was filed as active; inconclusive = small, poorly fitted or top-dose-only effect, or another doubt; inactive = no such curve, though single readings can be large or run the other way;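 note: plate controls were no enzyme wells and a reference inhibitor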
# Target sequence (P00352 whole entry, looked up): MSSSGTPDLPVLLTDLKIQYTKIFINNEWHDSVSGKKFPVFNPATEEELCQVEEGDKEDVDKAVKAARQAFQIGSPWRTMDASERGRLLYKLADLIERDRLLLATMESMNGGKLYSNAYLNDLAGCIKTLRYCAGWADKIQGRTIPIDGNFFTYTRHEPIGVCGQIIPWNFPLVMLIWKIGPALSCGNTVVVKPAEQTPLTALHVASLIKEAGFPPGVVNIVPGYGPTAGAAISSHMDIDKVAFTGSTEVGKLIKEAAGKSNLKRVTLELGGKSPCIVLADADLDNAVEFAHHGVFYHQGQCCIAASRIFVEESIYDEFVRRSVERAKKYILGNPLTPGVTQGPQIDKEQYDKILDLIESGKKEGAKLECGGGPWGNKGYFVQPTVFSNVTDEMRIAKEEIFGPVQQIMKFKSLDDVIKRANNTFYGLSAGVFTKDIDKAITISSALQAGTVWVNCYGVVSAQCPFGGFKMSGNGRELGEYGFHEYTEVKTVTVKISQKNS
# Sfp inh: qHTS Assay for Inhibitors of Bacillus subtilis Sfp phosphopantetheinyl transferase (PPTase) | 4'-phosphopantetheinyl transferase ffp (Bacillus subtilis), Q9F4F7 | Biochemical Sfp PPTase activity, qHTS | Potency, µM, without a hit: largest response in the series, negative = inhibition, actives largely listed as inhibitors | hit rate 3.5% among 310,000 | AID 1490, 2009;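 note: the enzyme is Sfp with the accession as filed and its product quenches rhodamine fluorescence; 0% = enzyme reaction without inhibitor and -100% = no enzyme wells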
#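 Fluorescence-quenching assay: 15 nM Sfp-PPTase preincubated 15 min at room temperature with compound, then 5 uM rhodamine-CoA and 12.5 uM BHQ-2-labelled YbbR peptide added. Fluorescence (ex 525/em 598 nm) read at start and after 30 min; difference gives rate.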
# PLK1 PBD inh: qHTS for Inhibitors of PLK1-PDB (polo-like kinase 1 - polo-box domain): Primary Screen | Plk1 PBD binding of FITC phosphopeptide, fluorescence polarization | Potency, µM, for the others: max response, negative = inhibition, hits mostly inhibitors | hit rate 2.8% among 360,000 | AID 720504, 2013; note: series mostly up to about 57 µM; nearly all actives have a fitted effect of over 65% in size
# Starred values were filed as active, the others as inactive; ? = inconclusive; . = no result shown; [ ] = remark or other dose. Unless noted, calls come from the whole dose curve; as a rule, active = well fitted curve in the direction sought with a large enough effect; inconclusive = small, poorly fitted or top-dose-only effect, or another doubt; inactive = no such curve, though single readings can be large; an effect the other way counts as inactive or inconclusive. Unless noted, % is set by controls: 0 for no effect and ±100 for the full control effect; potency is the fitted concentration of half-maximal effect.
SMILES,RORgamma inh,Gal4-VP16 FLuc,ALDH1A1 inh,Sfp inh,PLK1 PBD inh
COc1ncc2nc(-c3ccccc3)c(=O)n(C)c2n1,2%,-8%,?,17%,.
CCOc1cc(-c2nn3cnnc3s2)cc(OCC)c1OCC,-13%,-1%,-6%,11%,3.8µM*
CC(C)(C(O)c1ccc([N+](=O)[O-])cc1)[N+](=O)[O-] (stereo not drawn),11%,13%,?,-9%,.
O=C(CSc1nc(-c2ccco2)cc(C(F)(F)F)n1)Nc1ccc(C(=O)N2CCCCC2)cc1,?,4.5µM*,14µM*,-16%,0%
COC(=O)[C@@]12C[C@@H](CC(=O)N3CCC(c4ccccc4)CC3)C(=O)N(Cc3cccc4ccccc34)C1=CCC(C)(C)C2,.,.,.,.,-6%
O=C(CSc1ccc(-c2ccco2)nn1)N1CCCCC1,9%,-8%,?,?,-8%
CCOC(=O)c1c(-c2ccc(-c3ccccc3)cc2)csc1NC(=O)CNCCN(C)C,0.63µM*,1.6µM*,.,40µM*,?
O=C(O)CC1NCCc2ccccc21 (stereo not drawn),2%,0%,.,15%,30µM*
OCC1OCOC2C(CO)OCOC12 (stereo not drawn),.,.,.,.,-3%
CCOc1ccccc1-n1c(SCC(=O)N2CCCc3ccccc32)nnc1-c1cccnc1,2%[10 µM],1%,13µM*,-3%,-6%
Cc1csc(N/N=C/c2ccccn2)n1,0.35µM*,1.1µM*,?,-22%,-3%
COCC(=O)N1CCC[C@@]2(CCN(c3ccccc3)C2)C1,-3%,1%,-9%,11%,.
Cc1c(C(=O)OC2CCCC2)[nH]c2c1C(=O)CC(c1ccco1)C2 (stereo not drawn),159%,1%,11µM*,-14%,-19%
COC(=O)Sc1nnc(-c2ccc(Br)cc2)o1,18µM*,7%,8.9µM*,-27%,.
CC[C@@H](C(=O)[C@@H](C)[C@@H](O)[C@H](C)[C@@H]1O[C@@H]([C@@H](CC)C(=O)O)CC[C@@H]1C)[C@H]1O[C@]2(C=C[C@@H](O)[C@]3(CC[C@@](C)([C@H]4CC[C@](O)(CC)[C@H](C)O4)O3)O2)[C@H](C)C[C@@H]1C,.,.,.,.,3%
Cc1ccc(NC2=Nc3ccccc3CC2)cc1,11µM*,?,-1%,4%,-3%
CCOc1ccc(NC(=O)CSc2nc3cccnc3n2CCOC)cc1,-23%,7%,28µM*,-8%,-1%
COc1ccc(C2=NN(S(C)(=O)=O)C(c3ccc4nccnc4c3)C2)cc1 (stereo not drawn),3%[10 µM],16%,3%,13%,-7%
N/C(Cc1ccc(Cl)cc1)=N\OC(=O)CCc1ccccc1,.,.,.,.,4%
CN(C)CCCNc1cc(C(C)(C)C)nc2c(-c3ccc(Cl)cc3)cnn12,2µM*,14µM*,.,32µM*,3%
COc1ccc(-n2c(C)cc(-c3csc(N)n3)c2C)cc1,-7%,-13%,25µM*,?,-6%
Cc1cnc(CNc2ncncc2-c2cccc(C#N)c2)cn1,-11%,9%,?,?,.
OC[C@@H]1CN(Cc2ccc(Cl)cc2)C[C@H](n2cnc3c(N4CCCC4)ncnc32)O1,.,.,.,.,-9%
CCCC(=O)NC(=S)NNC(=O)c1ccc([N+](=O)[O-])cc1,-11%[10 µM],-10%,18µM*,?,-23%
CCOc1ccc(CC(=O)Nc2sc(Cc3ccccc3)c(C)c2C(N)=O)cc1OCC,18%,-1%,?,20µM*,?
SMILES,RORgamma inh,Gal4-VP16 FLuc,ALDH1A1 inh,Sfp inh,PLK1 PBD inh
CCCCn1c(=S)[nH]c2c(oc3ccc(Cl)cc32)c1=O,1.1µM*,?,?,-17%,.
COc1ccc([C@@H]2CC=C(C(=O)O)[C@H](c3ccc(Cl)cc3)N2S(=O)(=O)c2ccc(C)cc2)cc1OC,.,.,.,.,-11%
COc1ccc(N2CCN(c3ccnc4cc(Cl)ccc34)CC2)cc1,-13%,3%,.,56µM*,-1%
COc1ccc(C(=O)c2[nH]c(N)c(C(=O)NCCc3c[nH]c4ccccc34)c2-c2ccc(Br)cc2)cc1,.,.,.,.,-2%
CCC(C)NC(=O)Cn1ccc2cc(S(=O)(=O)N3CCCCCC3)ccc21 (stereo not drawn),19%,-8%,.,19%,-13%
COc1ccc(C(=O)NCCCn2ccnc2)cc1,1%,-2%,7.9µM*,8%,-10%
CC1=C(C(=O)N(C(C)C)C(C)C)CC(CC(=O)NCc2cccs2)C(=O)N1CCC1=CCCCC1 (stereo not drawn),.,.,.,.,0%
COc1ccc(O)c(C(=O)CC(=O)c2ccc(F)cc2)c1,?,?,1%,2%,-9%
COc1ccc(CNCc2cc3c(C(C)(C)C)nn(-c4ccccc4)c3[nH]c2=O)cc1,?,?,?,11%,1%
CCCCOCCCNC(=O)C[C@@H]1C[C@@]2(C(=O)OC)CC(C)(C)CC=C2N(Cc2ccc3c(c2)OCO3)C1=O,.,.,.,.,9%
COc1cccc(-c2nn3c(-c4ccco4)nnc3s2)c1,1%,1%,3.5µM*,-17%,-4%
Cc1ccccc1C,-12%,-17%,3%,.,.
CC(C)[C@@H](OCc1ccccc1)[C@H](C)/C=N\OC[C@@H](O)COCc1ccco1,13%[10 µM],0%[10 µM],6%[13.5 µM],5%,.
COC(=O)c1ccc(NC(=S)NC(=O)c2c(Cl)cnn2C)cc1,?,?,2%,50µM*,-13%
C/C(=N\NS(=O)(=O)c1ccc(C)c([N+](=O)[O-])c1)c1cccs1,22%,1%,32µM*,-12%,?
Cc1ccc([N+](=O)[O-])cc1S(=O)(=O)N1CCN(C)CC1,29%,12%,-3%,2%,-6%
C/C(=N\NC(=O)c1ccccc1O)c1cccc(NC(=O)c2ccccc2)c1,?,4%,.,12%,-2%
CCOCCn1c(CC)nc2ccccc21,-42%,2%,2%,4%,-11%
Cc1cc2cc(C(c3nnnn3C3CCCC3)N(Cc3cccnc3)Cc3ccco3)c(=O)[nH]c2cc1C (stereo not drawn),-23%,14%,14µM*,56µM*,-1%
CCN(CC)CCCC(C)n1c(-c2ccccc2)nc2c(NCCO)nc(C)nc21 (stereo not drawn),-17%,-7%,?,24%,.
FC(F)Sc1ccc(NC(=S)NCc2ccccc2)cc1,11µM*,?,?,17%,-5%
CCOC(=O)C1CCN(c2ncnc3c2cnn3-c2ccc(Cl)cc2)CC1,1.4µM*,?,?,-16%,-1%
C/C(=N\NC(=S)Nc1cccc(C)c1)c1ccco1,?,-27%,?,9%,?
O=C(O)c1cc(-c2ccco2)nn1-c1cccc(Cl)c1,15%,-3%,2%,20µM*,?
Cc1noc(C)c1-c1cc(NC2CCNCC2)ncn1,-16%,-5%,?,?,.
